# Laboratory results: PubChem BioAssay AID651930 (Southern Research Specialized Biocontainment Screening …, 2012)
# Calls of active or inactive are those of the source. No rule for the calls is given here.
# Test: Vero 76 cell cytotoxicity, dose response, cytotoxicity control for VEEV inhibitor project, set 9 (AID 651930)
# Conditions: Vero 76 cytotoxicity; series mostly up to 25 µM; viability: at the top concentration
SMILES,viability,outcome
CN1CCN(C)C(=Nc2ccc([N+](=O)[O-])cc2C(=O)Nc2ccccc2)C1,83.9% (inactive),
CN1CCN(C)C(=Nc2ccc(F)cc2C(=O)Nc2ccccc2)C1,99.3% [at 50 µM] (inactive),
O=c1nc(Nc2ccc(CCc3ccccc3)cc2)sc2ncccc12,83.9% [at 50 µM] (inactive),
CCN1CCN(C)CC1=Nc1ccc([N+](=O)[O-])cc1C(=O)Nc1ccccc1,93.7% [at 50 µM] (inactive),
CCN1CCN(Cc2nc3ccc(-c4cccnc4)cc3c(=O)n2-c2ccccc2)CC1,87.1% (inactive),
O=c1c2cc([N+](=O)[O-])ccc2nc(CN2CCNCC2)n1-c1ccsc1,84.1% (inactive),
CN1CCN(C)C(=Nc2ccc(C#N)cc2C(=O)Nc2cccc(F)c2)C1,84.5% [at 50 µM] (inactive),
CCN1CCN(Cc2nc3ncc([N+](=O)[O-])cc3c(=O)n2-c2ccccc2)CC1,101% (inactive),
O=c1nc(Nc2ccc(OCc3ccccc3)cc2)sc2ncc(F)cc12,86.1% (inactive),
CCN1CCN(CC2Nc3ccc([N+](=O)[O-])cc3C(=O)N2c2ccccc2F)CC1 (stereo unspecified),86% (inactive),
CCN1CCN(Cc2nc3ccc([N+](=O)[O-])cc3c(=O)n2-c2ccccc2)CC1,96.5% (inactive),
CCN1CCN(Cc2nc3ccc(S(=O)(=O)O)cc3c(=O)n2-c2ccccc2)CC1,97.8% (inactive),
CCN1CCN(Cc2nc3ccc(-c4nn[nH]n4)cc3c(=O)n2-c2ccccc2)CC1,86.7% [at 50 µM] (inactive),
CN(C)c1cccc(-n2c(CN3CCNCC3)nc3ccc([N+](=O)[O-])cc3c2=O)c1,99.6% (inactive),
CCN1CCN(Cc2nc3ccc([N+](=O)[O-])cc3c(=O)n2-c2ccccc2F)CC1,,inactive
CCN1CCN(Cc2nc3ccc(C#N)cc3c(=O)n2-c2ccccc2)CC1,87.5% (inactive),
O=c1nc(Nc2cccc(OCc3ccccc3)c2)sc2ncccc12,73.5% (inactive),
COc1cccc(-n2c(CN3CCNCC3)nc3ccc([N+](=O)[O-])cc3c2=O)c1,84.9% (inactive),
O=c1c2cc([N+](=O)[O-])ccc2nc(CN2CCNCC2)n1-c1ccccc1F,102% (inactive),
O=c1c2cc([N+](=O)[O-])ccc2nc(C2CCNCC2)n1-c1ccccc1,82.6% (inactive),
CCN1CCN(c2nc3ccc([N+](=O)[O-])cc3c(=O)n2-c2ccccc2)CC1,94.8% (inactive),
